In the library only some 0.61% were active in any assay of this set; here they are far more common.
CatL block – inhibitors of human cathepsin L. P07711. purified cathepsin L, fluorogenic substrate, fluorescence. inhibition, %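 (tested at 10 µM)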. actives 0.17% (n = 58,000); in the data active = inhibition above about 45%;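 also: 0% = enzyme with no compound and 100% = no enzyme blank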
Target sequence (P07711 114-288 limits assumed): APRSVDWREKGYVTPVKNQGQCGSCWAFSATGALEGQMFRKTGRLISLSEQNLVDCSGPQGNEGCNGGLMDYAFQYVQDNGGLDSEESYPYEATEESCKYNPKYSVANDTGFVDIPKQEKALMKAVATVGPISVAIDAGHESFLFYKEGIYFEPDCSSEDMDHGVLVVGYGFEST
Target sequence (P07711 292-333 limits assumed): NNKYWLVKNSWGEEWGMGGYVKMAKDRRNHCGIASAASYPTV
mHtt clearance – compounds clearing mutant huntingtin protein. HeLa Exon1htt(103Q)mCFP, aggregate imaging; zero = plate's median compound well. inhibition, % at 1.5 µM. actives 0.42% (n = 47,000). AID 853;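 active = inhibition of aggregate fluorescence above about 70%, also judged a hit by eye on the cell image, limit read from the data, passing the limit was not always enough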;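 also: cells exposed to compound for three days before fixation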
WNV protease inh – blocks West Nile virus NS2B-NS3 protease activity; WNV NS2B-NS3 protease, fluorogenic substrate Ex360/Em465; stronger effect = lower value; z-score (test concentration not listed); actives 0.18% (n = 65,000); in the data active = z-score below about -3
CatB mixtures – inhibitors of human cathepsin B in compound mixtures; P07858; Purified cathepsin B, AMC dipeptide fluorescence; inhibition, %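 (ten-compound pools at 5 µM per compound and 50 µM total)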; actives 0.06% (n = 62,000); in the data active = inhibition above about 22%, passing the limit was not always enough;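 also: 0% = enzyme without compound and 100% = no enzyme blank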
CatS block – human cathepsin S inhibition. P25774. recombinant cathepsin S, AMC dipeptide fluorescence, pooled mixtures. inhibition, %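 (tested at 5 µM per compound within 10-compound mixtures)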. actives 0.06% (n = 62,000). AID 501; in the data active = inhibition above about 32%, passing the limit was not always enough;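 also: 0% = enzyme without compound and 100% = blank without enzyme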
CatB block – inhibitors of human cathepsin B | P07858 | purified cathepsin B, fluorogenic substrate, fluorescence | inhibition, %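 (tested at 10 µM)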 | actives 0.1% (n = 63,000) | AID 453; in the data active = inhibition above about 21%;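 also: 0% = enzyme with no compound and 100% = no enzyme blank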
The depositor's hits bear a star; x = not tested or not shown.

SMILES	CatL block	mHtt clearance	WNV protease inh	CatB mixtures	CatS block	CatB block
O=S(=O)(c1ccc(Cl)cc1)N1CN2CCN(C2)C1	-6.2	-35.7	-4.83*	0.8	17.7	1.6
CC1=[N+]([O-])C2(N)CCc3nonc3C2(O)C1 (stereo not given)	x	x	-0.69	0.5	-3.4	x
CCCCc1nc2ccccc2c(=O)n1-c1ccc(Cl)cc1[N+](=O)[O-]	x	-3.8	x	x	x	x
CC(=O)OC1C2CCCC1C(N1CCCC1)CC2 (stereo not given)	0.2	x	-1.73	5.9	2.8	0.8
CN1C(=O)C(Cc2ccc3c(c2)OCO3)C(=O)N(C)C1=O	24.9	8.4	-0.06	0.8	-1.3	4.2
CC(C)C12CN3CC(C(C)C)(CN(C1)C3c1cccnc1)C2=O (stereo not given)	x	-14.3	x	x	x	x
Cc1cccc(NC(=O)CSc2nnc([C@@H](N)Cc3c[nH]c4ccccc34)o2)c1C	100.6*	-7.6	-0.67	1.4	10.0	0.8
C=CCC1(CN2CCCCCC2=O)C(=O)NC(=O)NC1=O	12.1	x	-6.51*	x	x	-0.7
CCn1nc(-c2ccccc2)nc2c(=O)n(C)c(=O)nc1-2	85.1*	x	-0.24	47.1	x	76.2*
Cc1nonc1-c1nc(-c2nonc2N)n[nH]1	22.8	-31.9	-1.1	21.9*	20.3	12.4
O=P(C(c1c[nH]c2ccccc12)N1CCOCC1)(N1CCOCC1)N1CCOCC1 (stereo not given)	2.2	-8.8	-1.5	2.9	-6.4	1.8
CN1C(=O)C(=Cc2ccccc2Oc2ccc(Cl)cc2)C(=O)N(C)C1=O	x	82.2*	x	x	x	x
COc1cc(CN2CCN(c3cc(C)ccc3C)CC2)ccc1O	2.0	x	-1.03	4.9	-2.6	1.6
Cc1nnc(SCc2nc3ccccc3c(=O)n2-c2ccccc2Cl)n1N	x	71.6*	-2.2	1.4	6.8	5.2

High-throughput results: PubChem, several laboratories
